# Test results taken from ChEMBL document CHEMBL3988442, “University of Dundee, Small-Polar-MMV Screening Library” (2021).
# In all, about 53,000 compounds went through this assay and about 900 (1.7%) showed an effect of 50% or more. The sample as a whole holds a higher share of strong results than the screen did.
# Test system: Mycobacterium tuberculosis
# Experiment: Cornell - Phenotypic assay to identify agents that inhibit growth of Mycobacterium tuberculosis
# Type: functional
# Parameters: scale not given: direction of the effect not stated beside the values
# Settings: 10 mM as filed; unlikely as a test dose
row,SMILES,Percent Effect [%]
1,CCCC(=O)NCCc1cc(NC)nc(-c2ccccn2)n1,8.218
2,c1cc(CN2CCCN(c3ccc4cc[nH]c4n3)CC2)ccn1,-9.703
3,COc1cc2nc(NCc3cc(C)on3)nc(N)c2cc1OC,-7.413
4,COC(=O)c1ccc2c(-c3ccnc(NCCO)n3)c[nH]c2c1,-4.775
5,CN(CCc1nc2ccccc2c(=O)[nH]1)CCC(F)(F)F,95.2
6,Cc1cnn(C2CCCN(C(=O)CCc3cnn(C)c3)C2)c1 (stereo unspecified),-9.516
7,COc1cccc(CN(C)C(=O)CCC(=O)c2ccc(Cl)cc2)c1OC,54.4
8,Cc1ccc(CSc2ncc(Br)c(C(=O)O)n2)cc1,1.969
9,COc1c(C)cnc(CN(C)C(=O)Nc2ccc3c(c2)CCO3)c1C,65.58
10,CCn1nc(C)c2c1cnn2CC(=O)N1CCN(C)CC1,13.07
11,Cc1nc(-c2cc(C(=O)NC(C)(C(=O)O)C(C)C)co2)cs1 (stereo unspecified),45.67
12,Cc1ccc(C(=O)NCc2ccnc(C3CCCOC3)n2)s1 (stereo unspecified),2.557
13,COc1cccc(/C=C/CCN2CCC(C(=O)N3CCCC3)CC2)c1,9.134
14,c1cc(N2CCCCC2)ccc1-c1noc(CN2CCOCC2)n1,5.485
15,Cc1cc(-c2cnc(NC3CCCC3)nc2-c2ccoc2)on1,81.21
16,COc1ccc2c(c1)CN(c1nc(C)cc(C)n1)CC2,63.12
17,O=C(COc1coc(CN2CCCCC2)cc1=O)c1ccc(Cl)cc1,53.44
18,CCSc1nc2ccccc2c(=O)n1OCC(=O)OC,74.42
19,CSCCCNC(=O)C(c1ccccc1C)N(C)C (stereo unspecified),37.97
20,COc1ccc2cc(NC(=O)CCNc3ncccn3)cnc2c1,-7.502
21,COc1cc(Oc2ccc(C(N)=O)cn2)ccc1CN1CCCC1,6.938
22,CCc1c(O)nc(SCC(=O)c2ccccc2)n(-c2ccccc2)c1=O,13.57
23,O=C(NCCn1ccnc1)c1cccc(Br)c1,9.854
24,CCc1sc(-c2nnc(CNCCn3cccn3)o2)cc1C,-21.28

row,SMILES,Percent Effect [%]
1,COC(=O)[C@H](C)NC(=O)c1cc(-c2cccc(Cl)c2)no1,105.7
2,CCCNC(=O)c1nn(CC)cc1NC(=O)c1cn(C)nc1C,34.88
3,CN(C)S(=O)(=O)N1CC(c2ccnc(Nc3ccccn3)n2)C1,25.46
4,CC(C)N(C(=O)Cn1nc2n(c1=O)CCCCC2)C1CCC1,0.8005
5,C1CCN(CCN2CCCCC2C2OCCO2)CC1 (stereo unspecified),10.52
6,CN(Cc1cccnc1)[C@@H]1CN(Cc2ccccn2)[C@@H]2CCCO[C@H]12,51.65
7,CC1CCCN(C(=O)c2cc(-c3ccco3)cs2)C1 (stereo unspecified),33.45
8,Cn1cc(CN2CC[C@H](O)[C@@H](n3ccc(=O)[nH]c3=O)CC2)cn1,-40.44
9,Cn1cc(CN(Cc2ccccn2)Cc2ccccc2Cl)cn1,9.224
10,CC(C)NC(=O)Cn1ccc2c(Cl)cccc21,18.88
11,COc1cccc(C(=O)Oc2cc(=O)n3cccc(C)c3n2)c1,35.2
12,c1cnc(CC2COCCN(C3CCCCC3)C2)cn1 (stereo unspecified),63.08
13,Cc1ccc(C(=O)N2CC(Oc3ccccc3C)C2)s1,67.58
14,O=C(NCCc1cccc(Cl)c1)C1CCOCC1,10.9
15,COc1ccccc1N1CCN(CC(=O)NC(C)c2ccco2)CC1 (stereo unspecified),25.38
16,CCc1ccc2c(C3CN(S(C)(=O)=O)C3)ncn2c1,13.01
17,CCN1CCCc2cc(CN3CCc4c(nc(C)[nH]c4=O)C3)ccc21,3.807
18,Cc1ncsc1CN1C[C@@H]2COC[C@]2(C(=O)NCc2ccccn2)C1.O=C(O)C(F)(F)F.O=C(O)C(F)(F)F,34.64
19,Cc1nn(C)c(N2CCOCC2)c1CNC1CCCCNC1=O (stereo unspecified),-11.46
20,Cc1cccc2nc(CNC(=O)N3CCC(N4CC=CC4)C3)cn12 (stereo unspecified),20.26
21,Cc1cccc(CS(=O)(=O)c2nnc([C@@H](N)Cc3ccccc3)o2)c1.Cl,-11.8
22,CN(C)C(CNC(=O)c1cccc(C(N)=O)c1)c1ccccc1Cl (stereo unspecified),-40.94
23,Cc1cccc(NC(=O)c2csc(NCC(C)C)n2)n1,22.32
24,CCOc1c(Cl)cccc1NCc1cc(C)on1,15.54

row,SMILES,Percent Effect [%]
1,COC(=O)C1CCN(C(=O)c2ccc(N(C)S(C)(=O)=O)c(C)c2)CC1,-22.29
2,COc1cccc(C(C)N2CCN(S(C)(=O)=O)CC2)c1 (stereo unspecified),-32.99
3,Cc1ccc(N2CCCC3(COCCN(c4nccs4)C3)C2)nn1.O=C(O)C(F)(F)F.O=C(O)C(F)(F)F (stereo unspecified),20.96
4,COC(=O)[C@@H](NC(=O)c1coc(COc2cccc(F)c2)n1)C(C)C,30.38
5,O=C(CC1=CSC2=NCCCN12)N1CCCCCC1c1ccco1 (stereo unspecified),-8.894
6,CC(CNC(=O)Nc1ccc(N(C)C)nc1)Cn1cccn1 (stereo unspecified),53.74
7,CCCn1nccc1C(=O)Nc1ncc(C)s1,29.79
8,CC(C)CC(=O)Nc1ccccc1Oc1ccsc1C(=O)O,8.037
9,Cl.Cl.Clc1cccc(C[C@@H]2NCCC[C@@H]2Nc2cccc(Cl)c2)c1,108.9
10,C1CC(CN2C[C@H]3CC[C@@H]2CN(Cc2nnc(C4CC4)o2)C3)C1,14.78
11,COCC(NC(=O)c1cnc(-c2ccncc2)nc1)c1ccnn1C (stereo unspecified),1.357
12,CC1Cc2ccccc2N1Cc1occc1C(=O)OCC(N)=O (stereo unspecified),46.11
13,CCc1cnc(N2C[C@H]3C[C@H](C(=O)N4CCOCC4)[C@@H](C2)O3)nc1.O=C(O)C(F)(F)F,10.32
14,COCC1N(C(=O)Nc2ccccc2)[C@H]2CC[C@]1(O)CC2 (stereo partly specified),-35.59
15,COc1cccc(N2CCN(Cc3ccc4[nH]ccc4c3)CC2=O)c1,56.6
16,O=C1C(n2nnc(-c3cccs3)n2)CCN1CC(F)(F)F (stereo unspecified),21.02
17,COc1ccnc(N2CCN(C(=O)N3CCOCC3)CC2)n1,-8.776
18,O=C(NCCc1cc(N2CCOCC2)nc(NC2CC2)n1)C1CC1,33.35
19,CCC(=O)Nc1ccc2c(c1)C1(CCOCC1)CN2CCF.O=C(O)C(F)(F)F,2.387
20,CC(C)c1nn(C)c(N(C)C)c1CNC1CCN(CC2CC2)CC1,58.14
21,CS(=O)(=O)N1CCC2(CC1)CN(CC1CCOC1)c1ccccc12.O=C(O)C(F)(F)F (stereo unspecified),24.53
22,CS(=O)(=O)c1cccc(OCC(=O)N2CCCC2c2ccc[nH]2)c1 (stereo unspecified),58.54
23,Cc1ncc(-c2ccnc(NCCc3ccc(F)cc3)n2)c(=O)[nH]1,-5.112
